Assay results as given in PubChem BioAssay (NCI).
The panel holds about 83,000 compounds, 20% with a hit somewhere; the sample as a whole holds those more often.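 Cells were grown in 96-well plates and exposed to the test compound at a single concentration for 48 hours; results are reported as percent growth, with values below 10 considered active.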 Activity calls are given as the source filed them.

How the values were obtained:
Test in all cases: NCI-60 one-dose screen, 48 h (100 = growth as untreated, 0 = no growth, -100 = all killed)
[1] = tested on: NCI-H23 lung; conditions: 10 µM unless noted
[2] = tested on: NCI-H226 lung; conditions: 10 µM unless noted
[3] = tested on: NCI-H322M lung; conditions: 10 µM unless noted
[4] = tested on: HOP-62 NSCLC; conditions: 10 µM unless noted
[5] = tested on: NCI-H460 lung; conditions: 10 µM unless noted
[6] = tested on: HOP-92 NSCLC; conditions: 10 µM unless noted
[7] = tested on: NCI-H522 lung; conditions: 10 µM unless noted
[8] = tested on: A549/ATCC NSCLC; conditions: 10 µM unless noted
[9] = tested on: 786-0 renal; conditions: 10 µM unless noted
[10] = tested on: COLO 205 colon; conditions: 10 µM unless noted
[11] = tested on: DU-145 prostate; conditions: 10 µM unless noted
[12] = tested on: MALME-3M melanoma; conditions: 10 µM unless noted
[13] = tested on: MDA-MB-231 breast; conditions: 10 µM unless noted
[14] = tested on: RXF 393 renal; conditions: 10 µM unless noted
[15] = tested on: SF-268 CNS; conditions: 10 µM unless noted
[16] = tested on: SF-295 CNS; conditions: 10 µM unless noted
[17] = tested on: SF-539 CNS; conditions: 10 µM unless noted
[18] = tested on: UACC-257 melanoma; conditions: 10 µM
[19] = tested on: M14 melanoma; conditions: 10 µM unless noted

Measured: growth

CS(=O)c1nccc(-c2c(-c3ccc(F)c(OCc4ccc(F)cc4)c3)nc3sccn23)n1 (configuration not stated)
inactive: [1] 61.6% | [2] 95.3% | [3] 62.7% | [4] 100% | [5] 35.6% | [6] 16.9% | [8] 102% | [9] 100% | [10] 100% | [12] 92.3% | [13] 67.8% | [14] 87.6% | [15] 100% | [16] 97.8% | [17] 88.4% | [19] 81.6%
active: [7] -51.8% | [11] -9.49% | [18] -24.6%

C=CCn1c(SCC(=O)Nc2cccc(C(=O)/C=C/c3ccc(OC)c(OC)c3)c2)nc2ccccc2c1=O
inactive: [1] 93.2% | [2] 83.7% | [3] 87.8% | [4] 103% | [5] 91.7% | [6] 84.6% | [7] 83.6% | [8] 89.1% | [9] 100% | [10] 116% | [11] 95.2% | [12] 84.7% | [13] 89.7% | [14] 87.9% | [15] 89.1% | [16] 104% | [17] 90.3% | [18] 108% | [19] 114%

Cc1ccccc1/C=C/c1nn2c(-c3ccoc3C)nnc2s1
inactive: [1] 97.8% | [2] 100% | [3] 99.4% | [4] 107% | [5] 102% | [6] 93.9% | [7] 92.4% | [8] 90% | [9] 90.8% | [10] 108% | [11] 103% | [12] 106% | [13] 104% | [14] 96.2% | [15] 101% | [16] 94% | [17] 103% | [18] 110% | [19] 99%

C=C1C(=O)O[C@@H]2C[C@@H](C)[C@H](OC)CC(=O)[C@](C)(OC(C)=O)C[C@H](OC(=O)/C(C)=C\C)[C@@H]12
inactive: [1] 70% | [2] 96.4% | [3] 95.1% | [4] 89.5% | [5] 101% | [6] 85.1% | [8] 100% | [9] 93% | [11] 78.3% | [12] 40.2% | [13] 36.7% | [14] 58.7% | [15] 93.1% | [16] 91.6% | [17] 71.4% | [18] 77.1% | [19] 88.8%
active: [7] -67.8% | [10] -7.69%

Clc1ccccc1/C=C/c1nn2c(-c3ccncc3)nnc2s1
inactive: [1] 99% | [2] 91% | [3] 100% | [4] 108% | [5] 102% | [6] 103% | [7] 101% | [8] 106% | [9] 96.9% | [10] 115% | [11] 103% | [12] 100% | [13] 101% | [14] 109% | [15] 98.7% | [16] 98% | [17] 98.3% | [18] 121% | [19] 85.7%

COc1ccc(-c2no[n+]([O-])c2Nc2ccccc2Br)cc1
active: [2] -13%
inactive: [1] 91.8% | [3] 96.8% | [4] 84.5% | [5] 101% | [6] 73% | [7] 81.4% | [8] 102% | [9] 106% | [10] 107% | [11] 106% | [12] 88% | [13] 81.5% | [14] 102% | [15] 92.4% | [16] 106% | [17] 93.9% | [19] 89.3%

COc1cc2c3c(n(CCCNC4CCC4)c(=O)c2cc1OC)-c1cc2c(cc1C3=O)OCO2
active: [1] -68% | [3] -37.7% | [4] -72.2% | [5] -50.4% | [7] -44.9% | [8] -50.6% | [9] -85.2% | [10] -79.9% | [11] -73.5% | [12] -46.2% | [13] -65.1% | [14] -74% | [17] -83.5% | [19] -78%
inactive: [2] 70.6% | [6] 87.9% | [15] 45.6% | [16] 20.4%

COc1cnc2c(c1)C(=O)c1c-2n(CCCNCC2CC2)c(=O)c2cc(F)ccc12
inactive: [15] 14.6% | [19] 15%
active: [1] -44.5% | [2] -14.1% | [3] -1.44% | [4] -31.6% | [5] -66.6% | [6] -5.96% | [7] -55.3% | [8] -61.9% | [9] -32.4% | [10] -45.8% | [11] 4.61% | [12] -12.2% | [13] -25.2% | [14] -47.5% | [16] -7.51% | [17] -65.6%

O=c1cc(-c2ccccc2)nc2sc(-c3c[nH]c4ccc(F)cc34)nn12
active: [6] -1.32%
inactive: [1] 73.2% | [2] 41% | [3] 61.2% | [4] 19.1% | [5] 17.2% | [7] 62.6% | [8] 58.7% | [9] 15.8% | [10] 74.7% | [11] 63.3% | [12] 21.9% | [13] 51.8% | [14] 40.5% | [15] 82.9% | [16] 82.9% | [17] 68% | [19] 63.5%

CCOC(=O)CC(=O)CSC1=NC2C(NN1)N(C)C(=O)N2C (configuration not stated)
inactive: [1] 75.5% | [2] 100% | [3] 103% | [4] 107% | [5] 105% | [6] 88.7% | [7] 72.8% | [8] 102% | [9] 103% | [10] 108% | [11] 90.2% | [12] 61.6% | [13] 75.3% | [14] 105% | [15] 99.4% | [16] 102% | [17] 91.5% | [19] 81.3%

COc1cc2c3c(n(CCCNCC4CC4)c(=O)c2cc1OC)-c1cc2c(cc1C3=O)OCO2
inactive: [2] 61.9% | [3] 66.9% | [6] 90.8% | [10] 38% | [12] 71.1% | [14] 43.9% | [15] 45.6% | [16] 22.3% | [19] 31.9%
active: [1] -52.6% | [4] -85.8% | [5] -58.7% | [7] -66.1% | [8] -85.1% | [9] -98.2% | [11] -52.9% | [13] -73.6% | [17] -88%

N#Cc1ccc(S(=O)(=O)Nc2ccc(-c3cnc(N)[nH]3)cc2)cc1
inactive: [1] 99.1% | [2] 96.4% | [3] 97.4% | [4] 105% | [5] 103% | [6] 100% | [7] 94% | [8] 98.4% | [9] 100% | [10] 105% | [11] 107% | [12] 98% | [13] 100% | [14] 102% | [15] 105% | [16] 96.9% | [17] 98.7% | [18] 98.2% | [19] 99.9%

c1cncc(-c2cn3nc(-c4c[nH]c5ccccc45)sc3n2)c1
active: [2] -48.5% | [7] 2.85%
inactive: [1] 49.9% | [3] 72.2% | [4] 66% | [5] 25.4% | [6] 33.8% | [8] 57.8% | [9] 22.5% | [10] 44.4% | [11] 73% | [12] 38.3% | [13] 52.5% | [14] 52.1% | [15] 83.4% | [16] 74.7% | [17] 42.2% | [19] 37%

C=CCn1c(SCC(=O)Nc2cccc(C(=O)/C=C/c3ccc(C)cc3)c2)nc2ccccc2c1=O
inactive: [1] 81.3% | [2] 92.6% | [3] 92.1% | [4] 113% | [5] 94.8% | [6] 103% | [7] 83.8% | [8] 82.3% | [9] 98.9% | [10] 109% | [11] 95.9% | [12] 106% | [13] 92.8% | [14] 77.7% | [15] 90.6% | [16] 101% | [17] 89.4% | [18] 96.8% | [19] 96.7%

COc1cc2c3c(n(CCCN4CCCC4)c(=O)c2cc1OC)-c1cc2c(cc1C3=O)OCO2
inactive: [2] 80.1% | [6] 119% | [16] 35.1%
active: [1] -73.2% | [3] -40.2% | [4] -72.6% | [5] -78.6% | [7] -59.7% | [8] -77.1% | [9] -90.9% | [10] -77.3% | [11] -71.1% | [12] -76.5% | [13] -76.1% | [14] -75.9% | [15] -49.1% | [17] -83.2% | [19] -86.3%
